aGlu spleen mod = inhibits or activates alpha-glucosidase in human spleen homogenate; P10253; human spleen homogenate, 4-MU-alpha-glucoside fluorescence; Potency, µM (highest dose often 79.9 µM), for inactives: at the top dose activity change, negative = inhibition, most hits filed as inhibitors; hit rate 0.006% among 240,000;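 note: potency is the fitted concentration of half-maximal effect; 0% = enzyme with vehicle and -100% = no enzyme basal signal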
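Human spleen homogenate (1 ug) incubated with compounds and 1 mM 4-methylumbelliferyl-alpha-D-glucopyranoside in pH 5.0 citrate/phosphate buffer, 37 C, 40 min. Stopped at pH 10; 4-MU fluorescence (Ex 365/Em 440 nm); AC50 by Hill fit.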
GLA spleen mod = alpha-galactosidase A (human) modulation | P06280 | human spleen homogenate, 4MU-alpha-Gal fluorescence, 40 min | Potency, µM (highest dose often 80 µM), for the others: top-dose activity change, negative = inhibition, hits mostly inhibitors | hit rate 0.008% among 240,000;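 note: potency is the fitted concentration of half-maximal effect; 0% = enzyme with vehicle and -100% = no enzyme basal signal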
Target sequence (P06280 32-429 limits assumed): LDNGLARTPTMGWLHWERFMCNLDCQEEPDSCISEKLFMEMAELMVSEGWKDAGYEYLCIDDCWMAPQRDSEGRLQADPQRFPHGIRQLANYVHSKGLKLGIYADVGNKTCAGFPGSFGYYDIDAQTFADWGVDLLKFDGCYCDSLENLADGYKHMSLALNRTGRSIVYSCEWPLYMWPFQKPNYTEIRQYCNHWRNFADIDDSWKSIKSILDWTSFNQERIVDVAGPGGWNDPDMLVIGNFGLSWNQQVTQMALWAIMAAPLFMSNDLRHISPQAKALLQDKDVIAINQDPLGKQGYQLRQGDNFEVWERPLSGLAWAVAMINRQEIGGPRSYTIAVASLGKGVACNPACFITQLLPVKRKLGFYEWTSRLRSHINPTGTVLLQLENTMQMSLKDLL
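Inhibition or activation of alpha-galactosidase in human spleen homogenate is scored by 4-MU fluorescence after 40 min at 37C, pH 5.0, with 1 mM substrate. AC50s come from concentration-response fitted to the Hill equation.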
GLA inh pH 4.5 = blocks human alpha-galactosidase A at pH 4.5; activity change, negative = inhibition, % at 105 µM; AID 1467; purified enzyme, 4-MU-alpha-Gal fluorescence, pH 4.5; 230,000 tested, under 10 active;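 note: 0% = full activity with enzyme and -100% = basal without enzyme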
N370S GC mod = inhibits or activates N370S mutant glucocerebrosidase; hit rate 0.092% among 330,000; Potency, µM (series often up to 59.4 µM), inactives show top-dose activity change, negative = inhibition, usual class: inhibitors; P04062; N370S GC spleen homogenate, 4MU-glucoside fluorescence; AID 2101;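 note: potency is the fitted concentration of half-maximal effect; 0% = full enzyme activity and -100% = no enzyme basal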
GAA inhib = inhibitors of human lysosomal alpha-glucosidase | Potency, µM (series often up to 76.9 µM), for inactives: top-dose activity change, negative = inhibition, usual class: inhibitors | hit rate 0.005% among 200,000 | AID 1466 | purified human GAA, 4-MU-alpha-glucoside fluorescence;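 note: potency is the fitted concentration of half-maximal effect; plate controls were uninhibited enzyme wells for no effect and no-enzyme background for full effect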
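Human enzyme at 4 nM with 400 uM 4-methylumbelliferyl-alpha-D-pyranoside, citrate/phosphate buffer pH 5.0, 0.005% Tween-20, 20 min at room temperature. Compounds up to 77 uM. 4-MU fluorescence (Ex 365/Em 440) read after NaOH/glycine stop; AC50 from Hill fit.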
GAA glycogen = alters human alpha-glucosidase cleavage of glycogen; recombinant GAA, glycogen substrate, Amplex Red glucose oxidase fluorescence; Potency, µM (doses to about 76.4 µM), inactives show top-dose activity change, negative = inhibition, usual class: inhibitors; hit rate 0.38% among 300,000; AID 2100;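 note: potency is the fitted concentration of half-maximal effect; 0% = full enzyme reaction and -100% = no-enzyme basal signal; the screen sought inhibitors and activators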
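Recombinant human alpha-glucosidase (4 nM final) hydrolysed bovine liver glycogen (30 ug) for 40 min at 37 C in pH 5.0 citrate/phosphate with 0.01% Tween-20. Released glucose detected by glucose oxidase/Amplex Red, Ex 573/Em 610 nm. Compounds up to 77 uM; AC50 from Hill fits.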
The depositor's hits bear a star; ? = inconclusive; · = not tested or not shown; [ ] = another dose, or the depositor's remark. The list is not random: actives were taken first. Their share in the collection is about 0.43%. Calls come from the whole dose curve; as a rule, active = well fitted curve in the direction sought with a large enough effect; inconclusive = small, poorly fitted or top-dose-only effect, or another doubt; inactive = no such curve, though single readings can be large; an effect the other way counts as inactive or inconclusive.

SMILES | aGlu spleen mod | GLA spleen mod | GLA inh pH 4.5 | N370S GC mod | GAA inhib | GAA glycogen
NCCCC[C@H](NC(=O)[C@H](CS)NC(=O)[C@@H](N)Cc1cnc[nH]1)C(=O)N[C@@H](Cc1ccccc1)C(=O)N[C@@H](Cc1c[nH]c2ccccc12)C(=O)N[C@@H](Cc1c[nH]c2ccccc12)C(=O)O | -2% | -11% | · | 2% | · | ·
C#CCOCCOCCOCCNc1nc(N2CCOCC2)nc(N2CCN(C(=O)[C@H]([C@@H](C)CC)n3cc(CCCN=C(N)N)nn3)CC2)n1 | -7% | 11% | -6 | 4% | 6% | 3%
Cc1ccc(-c2nc(C#N)c(NCC3CCCO3)o2)cc1 (stereo not drawn) | 5% | 10% | 5 | -1% | 14% | ?
CCCOC(=O)N1CCN(/[N+]([O-])=N/Oc2ccc([N+](=O)[O-])cc2[N+](=O)[O-])CC1 | -1% | -5% | · | -5% | · | ·
COc1ccc(C(OCCN2CCC[C@H](C(=O)O)C2)(c2ccc(OC)cc2)c2ccc(OC)cc2)cc1 | -6% | -6% | · | 2% | · | ·
Nc1cc(S(=O)(=O)c2ccc(O)c(N)c2)ccc1O | -6% | 2% | -9 | 7% | · | 7.9µM*
CCCCS(=O)(=O)N1CCc2nc(-c3ccc(OC)cc3C)c3c(c2C1)CO[C@@H](c1ccccc1)C3 | 4%[17.4 µM] | 0%[17.5 µM] | 5 | -26%[12.8 µM] | · | ·
CC(=O)N1CCN(c2ccc(NCc3ccc4c(c3)OCO4)cc2)CC1 | -7% | -9% | 6 | -23% | 8% | 22µM*
Cc1ccc(-n2cc(CN(C)Cc3nccn3C)c(-c3ccc(F)cc3)n2)cc1 | 2% | -12% | -9 | ? | ? | -18%
Cc1c(Nc2c3c(c(C#N)c4nc5ccccc5n24)CCC3)c(=O)n(-c2ccccc2)n1C | 3% | 21% | -4 | -8% | 6% | 7µM*
COc1cccc(/C=C2\SC(=S)N(C(C)C(=O)NC3C=CS(=O)(=O)C3)C2=O)c1 (stereo not drawn) | · | · | · | 16µM* | · | ·
N[C@H](C(=O)O)C1C(C(=O)O)C1C(=O)O (stereo partly drawn) | 4% | -2% | · | 13% | · | ·
CCC(C)c1ccc(O)c(N)c1 (stereo not drawn) | 9% | 13% | 5 | -4% | -4% | 25µM*
Cc1cccc2cc(-c3nc4c(C)cccn4c3NCc3ccco3)c(=O)[nH]c12 | -3% | -4% | -4 | -7% | -5% | 19%
OCCCNC(=S)Nc1ccc(Nc2ccccc2)cc1 | 1% | -3% | 3 | -15% | -8% | 14µM*
C(=N\Nc1ccc2ccccc2n1)/c1ccc2c(c1)OCCO2 | -1% | -4% | -4 | 0% | ? | -29%
CC(C)S | 4% | -4% | · | 9% | · | ·
Oc1cccc(Nc2nc(-c3ccccc3)nc3ccccc23)c1 | · | · | · | 2.8µM* | · | -6%
O=C(NNC(=O)c1ccccc1F)C1=NN(c2ccccc2)C(=O)CC1 | · | · | · | -3% | · | 50µM*
c1ccc(CCn2nnnc2C(c2cccnc2)N2CCN(c3ccccc3)CC2)cc1 (stereo not drawn) | -4% | 5% | 6 | -5% | -4% | 3%
CC(C)OCCCNc1nc(-c2ccccc2)nc2ccccc12 | · | · | · | 1.8µM* | · | -10%[76.3 µM]
O=C1C=C(Nc2ccccc2O)c2ccccc2C1=O | ? | 2% | -28 | -17% | 9% | 12µM*
Fc1ccc(CNc2ccc(N3CCN(Cc4ccccc4)CC3)cc2)cc1 | · | · | · | -3% | · | 8.9µM*
Cc1cc(C)c(S(=O)(=O)Nc2ccc(O)cc2)c(C)c1 | 6% | -12% | -2 | -13% | -8% | 40µM*
CCOC(=O)NC1(NC2CCCCC2)Oc2ccccc2O1 | 3% | 3% | 5 | 5% | 3% | 8.9µM*
SMILES | aGlu spleen mod | GLA spleen mod | GLA inh pH 4.5 | N370S GC mod | GAA inhib | GAA glycogen
O=[N+]([O-])c1ccc(N/N=C/c2cccc(O)c2O)cc1 | · | · | · | -24% | · | ?
S=C([S-])NCCNC(=S)[S-].[Zn+2] | 0% | -1% | · | 1% | · | ·
O.O.[Mn].[Mn].[Mn].[OH-].[OH-] | 5% | 5% | · | -1% | · | ·
CC(=O)[C@@H]1[C@H]2[C@H](C(=O)[C@H]3OC[C@@H]2O3)[C@H]2C=Cc3ccccc3N21 | 1% | -1% | -3 | -18% | · | ·
O=C(N/N=C/C1CCCCC1)c1ccccn1 | 4% | 6% | -6 | 6% | -4% | ?
O=C(CN1CC(=O)Oc2ccccc21)OCC(=O)c1cccc(Br)c1 | -3% | 12% | 2 | -18% | 5% | 8.8µM*
Cc1ccc(O)c(-c2cc3ccccc3[nH]2)c1 | 6% | 22% | ? | 19% | ? | 32µM*
Cc1cccn2c(Nc3ccccc3)c(-c3ccc(N4CCOCC4)cc3)nc12 | · | · | · | · | · | 4µM*
COC(=O)Cc1ccc(O)c(N)c1 | 6% | 0% | 6 | 7% | 4% | 5.6µM*
Nc1ccc(NC(=S)Nc2ccccc2)cc1 | -1% | -3% | -1 | 0% | -4% | 0%
CCOc1ccc(C(c2c(NC(=O)c3ccccc3)sc(C)c2C)N2CCN(C)CC2)cc1 (stereo not drawn) | 2% | 2% | -3 | 16µM* | ? | -3%
N#C/C(=C/c1ccc(F)cc1)S(=O)(=O)c1ccccc1 | 6% | 16% | -4 | -17% | · | -5%
C/C(=N\N1CCN(C2c3ccccc3-c3ccccc32)CC1)c1cccnc1 | -22% | 3% | 2 | 8% | 12% | 32µM*

Screening data from PubChem BioAssay.
